Results as given in PubChem BioAssay (NCATS).
Records with an inconclusive call do not appear. Calls of active or inactive are those of the source. Calls come from the whole dose curve; as a rule, active = well fitted inhibition curve with a large enough effect; inconclusive = small, poorly fitted or top-dose-only effect; inactive = flat fitted curve, though single readings scatter.

Experiments:
[1] = tested on: CRL-7250; experiment: Cytotoxic Profiling of Annotated Libraries Using Quantitative High-Throughput Screening (AID 1296008); settings: Five cell lines viability, CellTiter-Glo ATP luminescence, 48-72 h; stronger effect = lower value; for max response: % is set by controls: 0 for no effect and ±100 for the full control effect
Outline: (§1)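 Compounds were pin-transferred onto cells and incubated 48 or 72 hr at 37 degree Celsius, 95% humidity. CellTiter-Glo was added, plates sat 10 min at room temperature, then ATP-coupled luminescence was imaged as the viability read-out.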

[2] = tested on: HEK293; experiment: as above; settings: Five cell lines viability, CellTiter-Glo ATP luminescence, 48-72 h; stronger effect = lower value
Outline: as §1

[3] = tested on: HaCat; experiment: as above; settings: Five cell lines viability, CellTiter-Glo ATP luminescence, 48-72 h; stronger effect = lower value
Outline: as §1

[4] = tested on: KB-3-1; experiment: as above; settings: Five cell lines viability, CellTiter-Glo ATP luminescence, 48-72 h, stronger effect = lower value
Outline: as §1

[5] = tested on: NIH3T3; experiment: as above; settings: Five cell lines viability, CellTiter-Glo ATP luminescence, 48-72 h; stronger effect = lower value
Outline: as §1

[6] = tested on: HACAT; experiment: qHTS assay to identify novel small-molecules to repurpose for Merkel cell carcinoma treatment (AID 1296009); settings: MCC and control cell lines, CellTiter-Glo viability, 72 h; at 44.8 µM (top of the series) unless noted
Outline: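 Cells exposed to NPC (8-point) and MIPE (11-point) compound dilutions for 72 hr at 37 degree celsius; viability read by CellTiter-Glo luminescence, normalized to no-cell and DMSO in-plate controls.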

[7] = tested on: TAB109; experiment: qHTS profiling for inhibitors of Plasmodium falciparum proliferation (AID 504749);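 note: 0% = DMSO vehicle and full inhibition = artemisinin control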; settings: P. falciparum in erythrocytes, SYBR Green DNA, 72 h; series mostly up to 28.7 µM
Outline: (§2)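 P. falciparum-infected erythrocytes (0.3% parasitemia, 2.5% hematocrit final) were exposed to compounds for 72 h at 37 C in 5% CO2, then lysed with SYBR Green buffer overnight at room temperature; parasite DNA fluorescence was normalized to artemisinin and DMSO controls.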

[8] = tested on: TAB113; experiment: as above; settings: P. falciparum in erythrocytes, SYBR Green DNA, 72 h; series mostly up to 28.7 µM
Outline: as §2

[9] = tested on: TAB165; experiment: as above; settings: P. falciparum in erythrocytes, SYBR Green DNA, 72 h; series mostly up to 28.7 µM
Outline: as §2

[10] = tested on: W2; experiment: as above; settings: P. falciparum in erythrocytes, SYBR Green DNA, 72 h; series mostly up to 28.7 µM
Outline: as §2
Note: nearly all actives have a fitted effect of over 60% in size.

CC1(C)S[C@@H]2[C@H](N=CN3CCCCCC3)C(=O)N2[C@H]1C(=O)O
inactive: max response [1] -6.32% | max response [2] -2.19% | outcome [3] | max response [4] -4.82% | outcome [5] | outcome [6]

OCC(O)CS (centres undefined)
inactive: Potency [7] | Potency [8] | Potency [9] | max response [1] -11.9% | max response [2] 3.48% | outcome [3] | max response [4] 1.95% | max response [5] 0.523% | outcome [6]

CN(C/C=C/C#CC(C)(C)C)Cc1cccc2ccccc12
inactive: Potency [7] | Potency [8] | Potency [9] | max response [1] -11.8% | max response [2] -4.51% | outcome [3] | max response [4] -0.279% | max response [5] 2.57% | outcome [6]

C[C@H]1COc2c(C3(N)CC3)c(F)cc3c(=O)c(C(=O)O)cn1c23
inactive: Potency [7] | Potency [8] | Potency [9] | max response [1] 2.54% | max response [2] 4.33% | outcome [3] | max response [4] 14.4% | max response [5] 1.93% | outcome [6]

O=C(NCN1CCOCC1)c1cnccn1
inactive: Potency [7] | Potency [8] | Potency [9] | Potency [10] | max response [1] 3.76% | max response [2] 3.79% | outcome [3] | max response [4] -13.5% | max response [5] -0.98% | outcome [6]

CC(C)c1cc2c(cc1S(=O)(=O)O)[C@@]1(C)CCC[C@@](C)(C(=O)O)[C@@H]1CC2
inactive: Potency [7] | Potency [8] | Potency [9] | max response [1] -2.14% | max response [2] 0.927% | outcome [3] | max response [4] -7.82% | outcome [5] | outcome [6]

O=c1[nH]c(=O)c2ccccc2o1
inactive: Potency [7] | Potency [8] | Potency [9] | Potency [10] | outcome [1] | max response [2] 1.22% | outcome [3] | max response [4] -4.12% | max response [5] -16.8% | outcome [6]

CC1CCN(CCCC(=O)c2ccc(F)cc2)CC1
inactive: Potency [7] | Potency [8] | Potency [9] | max response [1] -0.306% | max response [2] -0.532% | outcome [3] | max response [4] -11.3% | max response [5] -1.04% | outcome [6]

Cc1c(N(C)C)c(=O)n(-c2ccccc2)n1C
inactive: Potency [7] | Potency [8] | Potency [9] | Potency [10] | outcome [1] | max response [2] -3.5% | outcome [3] | max response [4] -5.96% | max response [5] 4.65% | outcome [6]

CN/C(=C\[N+](=O)[O-])NCCSCc1csc(CN(C)C)n1
inactive: Potency [7] | Potency [8] | Potency [9] | Potency [10] | max response [1] -2.16% | max response [2] -19.8% | outcome [3] | max response [4] 8.03% | max response [5] 0.469% | outcome [6]

C=CCOc1ccccc1OCC(O)CNC(C)C (centres undefined)
inactive: max response [1] -3.74% | max response [2] 3.92% | outcome [3] | max response [4] -1.61% | max response [5] 4.04% | outcome [6]

CC[C@H](C)[C@H](N)C(=O)O
inactive: max response [1] -1.3% | max response [2] -2.12% | outcome [3] | max response [4] -15.9% | max response [5] -5.18% | outcome [6]

O=C(O)c1ccccc1OP(=O)(O)O
inactive: Potency [7] | Potency [8] | Potency [9] | Potency [10] | max response [1] 3.34% | max response [2] 2.49% | outcome [3] | max response [4] 12.4% | max response [5] 3.2% | outcome [6]

COc1ccccc1Oc1c(NS(=O)(=O)c2ccc(C(C)(C)C)cc2)nc(-c2ncccn2)nc1OCCO
inactive: Potency [7] | max response [1] -3.53% | max response [2] -4.43% | outcome [3] | max response [4] -7.61% | outcome [5] | outcome [6]

CC(=O)Nc1cccc(O)c1
inactive: Potency [7] | Potency [8] | Potency [9] | Potency [10] | max response [1] -4.66% | max response [2] 4.09% | outcome [3] | max response [4] 0.376% | max response [5] 0.534% | outcome [6]

COC(=O)c1ccc(O)cc1
inactive: Potency [7] | Potency [8] | Potency [9] | Potency [10] | max response [1] 1% | max response [2] 3.26% | outcome [3] | max response [4] 0.911% | outcome [5] | outcome [6]

O=C(O)c1cc(=O)c2ccccc2o1
inactive: Potency [7] | Potency [8] | Potency [9] | max response [1] 2.58% | max response [2] -0.978% | outcome [3] | max response [4] -5.78% | outcome [5] | outcome [6]
